Laboratory results: PubChem BioAssay (NCATS)
Inconclusive results are not listed. Unless noted, calls follow the shape of the dose curve; as a rule, active = well fitted curve in either direction with a large enough effect (not every such curve was filed as active); inconclusive = small, poorly fitted or top-dose-only effect, or another doubt; inactive = flat fitted curve, though single readings scatter.

Tests used:
[1] = AP1 Signaling Pathway (AID 357); settings: ME-180 AP-1-bla reporter, EGF-induced, beta-lactamase ratio, 5 h; at 17.2 µM (top of the series) unless noted;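 also: ME-180 reporter cells stimulated with EGF at its EC50 level; % is scaled to controls: 0 for no effect and ±100 for the full control effect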
Method in brief: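 In this screen, ME-180 cells in Opti-MEM with 0.5% dialyzed FBS received EC50 EGF and compound titrations for 5 h. AP-1 reporter beta-lactamase was detected via CCF4 ratio, giving AC50 for positive and negative modulators.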

[2] = Stat Signaling Pathway (AID 446); settings: ME-180 (cervical carcinoma) SIE beta-lactamase reporter, IL-6 stimulated, 5 h; at 17.2 µM (top of the series) unless noted;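 also: ME-180 cervical cancer cells given 40 pM IL-6 alongside compound; SIE-controlled beta-lactamase reporter measured as 460/530 nm FRET emission ratio; % is scaled to controls: 0 for no effect and ±100 for the full control effect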
Method in brief: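 FRET read-out (405 nm excitation, 460/530 nm emission) of a beta-lactamase reporter under a STAT-inducible element in ME-180 cervical carcinoma cells. Cells with compound receive 40 pM IL-6 for 5 h. Values are normalised to AC90 stimulation and AC90 JAK-inhibitor controls.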

[3] = target: Glucocorticoid receptor (Homo sapiens) (UniProt P04150); test: GR-GFP Redistribution (AID 450;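 active = compounds whose dose series gives a full or clear partial fitted curve of increased nuclear translocation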; also: potency is read from the fitted curve at half-maximal effect)
Chain of Glucocorticoid receptor (Homo sapiens) (P04150 whole entry, looked up): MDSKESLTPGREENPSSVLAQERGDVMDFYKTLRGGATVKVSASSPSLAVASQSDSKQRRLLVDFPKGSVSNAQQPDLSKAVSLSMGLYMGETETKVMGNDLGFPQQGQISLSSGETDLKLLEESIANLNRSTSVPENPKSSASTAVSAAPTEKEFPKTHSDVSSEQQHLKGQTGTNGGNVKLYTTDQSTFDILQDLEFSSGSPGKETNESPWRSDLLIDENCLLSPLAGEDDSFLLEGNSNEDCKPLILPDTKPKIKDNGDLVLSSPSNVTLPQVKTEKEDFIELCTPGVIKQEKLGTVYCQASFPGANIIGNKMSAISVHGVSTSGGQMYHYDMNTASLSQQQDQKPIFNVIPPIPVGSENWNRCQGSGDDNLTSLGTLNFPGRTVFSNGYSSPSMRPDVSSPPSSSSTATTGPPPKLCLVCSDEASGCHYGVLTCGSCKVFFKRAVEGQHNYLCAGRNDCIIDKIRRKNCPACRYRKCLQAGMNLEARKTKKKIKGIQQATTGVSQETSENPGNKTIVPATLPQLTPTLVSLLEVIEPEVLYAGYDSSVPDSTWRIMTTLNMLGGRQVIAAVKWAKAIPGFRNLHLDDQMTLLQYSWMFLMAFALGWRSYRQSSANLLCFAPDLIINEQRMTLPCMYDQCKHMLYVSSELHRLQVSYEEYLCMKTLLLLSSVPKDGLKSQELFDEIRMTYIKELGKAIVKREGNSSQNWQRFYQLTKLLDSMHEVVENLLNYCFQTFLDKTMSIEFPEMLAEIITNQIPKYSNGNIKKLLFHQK

CC(C)COc1ccc(C(=O)OCCN2CCOCC2)c(O)c1
inactive: activity change, negative = inhibition [1] 1.3% | activity, negative = inhibition [2] 0.653% | Potency [3] > 20.6 µM

CCCOc1cccc(CN2CCCCC2c2cccnc2)c1 (configuration not stated)
inactive: activity change, negative = inhibition [1] 0.284% | activity, negative = inhibition [2] 0.49% | Potency [3] > 20.6 µM

CC1(C)Cc2c(C#N)c(N3CCOCC3)nc(-c3ccccc3)c2CO1
inactive: activity change, negative = inhibition [1] -10.7% | activity, negative = inhibition [2] 6.12% | Potency [3] > 20.6 µM

Cc1nc(/N=C(\N)Nc2ccccc2)nc2ccccc12
inactive: activity change, negative = inhibition [1] -14.5% | activity, negative = inhibition [2] -26.3% | Potency [3] > 20.6 µM

Cc1cc(C)n(-c2nnc(C)n2/N=C/c2ccccc2F)n1
inactive: activity change, negative = inhibition [1] 8.65% | activity, negative = inhibition [2] 18% | Potency [3] > 20.6 µM

CN1C2C=C3C(C#N)=C(N)C(C#N)(C#N)[C@@H](c4ccc(Cl)cc4)[C@@H]3C1CC2 (some centres not stated)
inactive: activity change, negative = inhibition [1] -8.82% | activity, negative = inhibition [2] 5.5% | Potency [3] > 20.6 µM

CC(C)CNC(=O)c1c(N)n(/N=C/c2ccccn2)c2nc3ccccc3nc12
inactive: activity change, negative = inhibition [1] 14.9% | activity, negative = inhibition [2] 9.58% | Potency [3] > 20.6 µM

COC(=O)CSc1nc2sc3c(c2c(=O)n1C1CCCCC1)CCN(C)C3
inactive: activity change, negative = inhibition [1] -11.2% | activity, negative = inhibition [2] -5.31% | Potency [3] > 20.6 µM

CCN(CC)CCCn1c(C)cc2c(c1=O)C(c1ccccc1)C(C#N)=C(N)O2 (configuration not stated)
inactive: activity change, negative = inhibition [1] 1.7% | activity, negative = inhibition [2] 2.65% | Potency [3] > 20.6 µM

Clc1ccc2[nH]c3c(NCCN4CCOCC4)ncnc3c2c1
inactive: activity change, negative = inhibition [1] -14.6% | activity, negative = inhibition [2] -0.484% | Potency [3] > 20.6 µM

O=S(=O)(c1ccccc1)N1CCC(N2CCCCCC2)CC1
inactive: activity change, negative = inhibition [1] 5.59% | activity, negative = inhibition [2] 4.98% | Potency [3] > 20.6 µM

O=C1C=C(N2CCN(C3=CC(=O)CCC3)CC2)CCC1
inactive: activity change, negative = inhibition [1] 20.4% | activity, negative = inhibition [2] 13.1% | Potency [3] > 20.6 µM

O=C(NC1CCCCC1)N1CCSC1=Nc1ccccc1
inactive: activity change, negative = inhibition [1] 4.48% | activity, negative = inhibition [2] -11.7% | Potency [3] > 20.6 µM

CC(C)Cn1nc(NC(=O)C(C)(C)C)c2cc3ccccc3nc21
inactive: activity change, negative = inhibition [1] -20.3% | activity, negative = inhibition [2] -6.46% | Potency [3] > 20.6 µM

CCOC(=O)c1ccc(N2C(=O)CC(Sc3nnc(C)s3)C2=O)cc1 (configuration not stated)
inactive: activity change, negative = inhibition [1] 6.1% | activity, negative = inhibition [2] 1.82% | Potency [3] > 20.6 µM

C=CCSc1nnc2n(CCc3ccccc3)c(=O)c3c4c(sc3n12)COC(C)(C)C4
inactive: activity change, negative = inhibition [1] -23.5% | activity, negative = inhibition [2] -18.1% | Potency [3] > 20.6 µM

CCCCCCSC1=C(C#N)C(c2ccccc2)CC(=O)N1 (configuration not stated)
inactive: activity change, negative = inhibition [1] -25.4% | activity, negative = inhibition [2] -19.8% | Potency [3] > 20.6 µM

CC1(C)Cc2c(sc3ncn4nnnc4c23)CO1
inactive: activity change, negative = inhibition [1] -0.575% | activity, negative = inhibition [2] 2.69% | Potency [3] > 20.6 µM

Cc1cc(=O)[nH]c(COc2ccccc2)n1
inactive: activity change, negative = inhibition [1] 3.59% | activity, negative = inhibition [2] -2.52% | Potency [3] > 20.6 µM

CCOC(=O)C1CCN(c2nc3ccccc3nc2C(C#N)C(=O)OCCOC)CC1 (configuration not stated)
inactive: activity change, negative = inhibition [1] -17.6% | activity, negative = inhibition [2] -9.08% | Potency [3] > 20.6 µM

CCOC(=O)C1CCN(c2nc3ccccc3nc2C(C#N)C(=O)OC(C)COC)CC1 (configuration not stated)
inactive: activity change, negative = inhibition [1] -6.33% | activity, negative = inhibition [2] -12.7% | Potency [3] > 20.6 µM

COc1cc(S(=O)(=O)N2CCN(C)CC2)c(OC)cc1Br
inactive: activity change, negative = inhibition [1] 9.1% | activity, negative = inhibition [2] 3.25% | Potency [3] > 20.6 µM

CCC(NC(C)C)C(O)c1ccc(O)c2[nH]c(=O)ccc12 (configuration not stated)
inactive: activity change, negative = inhibition [1] -12.1% | activity, negative = inhibition [2] 11.4% | Potency [3] > 20.6 µM

CC(C)OC(=O)C(C#N)c1nc2ccccc2nc1N1CCN(Cc2ccc3c(c2)OCO3)CC1 (configuration not stated)
inactive: activity change, negative = inhibition [1] -10.5% | activity, negative = inhibition [2] -12.7% | Potency [3] > 20.6 µM

N#CC1=C2SCC(O)(c3ccccc3)N2C(=O)CC1c1ccccc1 (configuration not stated)
inactive: activity change, negative = inhibition [1] -17.2% | activity, negative = inhibition [2] -21.7% | Potency [3] > 20.6 µM

C[C@]12CC[C@@H]3c4ccc(O)cc4C(=O)C[C@H]3[C@@H]1CC[C@@H]2O
inactive: activity change, negative = inhibition [1] 0.317% | activity, negative = inhibition [2] -2.37% | Potency [3] > 20.6 µM

COc1ccc(S(=O)(=O)N2CCC(N3CCCCC3)CC2)cc1
inactive: activity change, negative = inhibition [1] 7.98% | activity, negative = inhibition [2] 6.94% | Potency [3] > 20.6 µM

CCCSc1nc(N2CCCC2)c2c(c1C#N)CC(C)(C)OC2
inactive: activity change, negative = inhibition [1] -3.22% | activity, negative = inhibition [2] 6.07% | Potency [3] > 20.6 µM

CCCSc1nnc2n(-c3ccccc3OC)c(=O)c3c4c(sc3n12)CCC4
inactive: activity change, negative = inhibition [1] 3.26% | activity, negative = inhibition [2] 15% | Potency [3] > 20.6 µM
